In the library only some 0.95% were active in any assay of this set; here they are far more common.
RE007 growth inh – less growth of the S. pombe RE007 Vpr strain; S. pombe RE007 Vpr strain, BacTiter-Glo ATP luminescence, 24 h; Potency, µM (top dose mostly 92.2 µM), for inactives: at the top dose activity change, negative = less growth, actives largely listed as inhibitors; hit rate 0.21% among 360,000; AID 651644; active means well fitted falling curve with a large enough effect; inconclusive means small, poorly fitted or top-dose-only effect; inactive means no such curve, though single readings can be large or run the other way; further: nearly all actives have a fitted effect of over 50% in size
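Fission yeast RE007 carrying one integrated HIV-1 vpr copy, seeded at OD 0.01 in PMG+AL medium with 23 nL pinned compound. Grown 24 h at 30 degrees; viability read by BacTiter-Glo luminescence after 5 min.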
LmPK inh – blocks Leishmania mexicana pyruvate kinase activity; Q27686; purified LmPK, Kinase-Glo ATP luminescence, 1 h; Potency, µM (series often up to 57.5 µM), without a hit: at the highest dose activity change, negative = inhibition, most hits filed as inhibitors; hit rate 0.37% among 290,000
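In 50 mM imidazole pH 7.2 with 7 mM MgCl2, LmPK (0.1 nM) turned over PEP (0.5 mM) and ADP (0.1 mM) for 1 h at room temperature. Luciferase read-out of ATP.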
Giardia FBPA inh-1 – inhibitors of Giardia lamblia fructose-1,6-bisphosphate aldolase. A8B2U2. hit rate 0.71% among 290,000. AID 2451. purified Giardia FBPA. Potency, µM (series often up to 59.6 µM), for inactives: at the top dose activity, negative = inhibition, actives largely listed as inhibitors; further: nearly all actives have a fitted effect of over 55% in size
Target sequence (A8B2U2 whole entry, looked up): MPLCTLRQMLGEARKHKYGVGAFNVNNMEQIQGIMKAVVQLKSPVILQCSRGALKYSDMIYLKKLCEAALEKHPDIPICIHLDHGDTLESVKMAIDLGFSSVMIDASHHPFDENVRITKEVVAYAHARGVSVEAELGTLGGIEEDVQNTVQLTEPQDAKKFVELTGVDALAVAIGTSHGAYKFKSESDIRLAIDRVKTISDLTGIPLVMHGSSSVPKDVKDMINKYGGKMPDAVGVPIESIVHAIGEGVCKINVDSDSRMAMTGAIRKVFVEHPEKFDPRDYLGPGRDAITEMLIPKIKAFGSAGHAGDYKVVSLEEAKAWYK
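40 nM FBPA preincubated 10 min at RT with compound (up to 57.5 uM final), then substrate plus GAPDH/TPI/NAD/arsenate coupling and diaphorase/resazurin added. Fluorescence read after 20 min at RT, 525/598 nm.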
Tb PYK inh – T. brucei pyruvate kinase inhibition. hit rate 0.12% among 410,000. Q57TT1. TbPYK enzyme, Kinase-Glo Plus ATP luminescence, 45 min. Potency, µM (titrated, usually from 76.8 µM), for inactives: top-dose activity, negative = inhibition, usual class: inhibitors; further: nearly all actives have a fitted effect of over 50% in size
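Enzyme and substrate buffer are dispensed first and compound is pin-transferred. ADP at 130 uM final then starts the reaction, which runs 45 min at room temperature. Detection reagent is added for 10 min before luminescence is imaged.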
Giardia growth – inhibitors of Giardia lamblia growth. hit rate 5% among 1,500. AID 2785. Potency, µM (highest dose often 57.5 µM), without a hit: top-dose activity change, negative = inhibition, usual class: inhibitors. Giardia lamblia trophozoite growth inhibition. shares compounds with Giardia FBPA inh-1;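 further: trophozoites exposed to compound for 48 h at 37 °C; nearly all actives have a fitted effect of over 70% in size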
Mammal cell tox – toxic to mammalian cells in Giardia aldolase counter-screen; shares compounds with Giardia FBPA inh-1; mammalian cell viability counter-screen, qHTS; Potency, µM (titrated, usually from 57.5 µM), inactives show at the highest dose viability change, negative = toxicity, most hits filed as inhibitors; hit rate 4% among 1,500; AID 2786;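 further: Chinese hamster ovary cells used as mammalian cytotoxicity surrogate; viability measured as cellular ATP by luminescence; compound exposure lasted 48 h before reading; nearly all actives have a fitted effect of over 60% in size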
Giardia FBPA inh-2 – confirmation of Giardia fructose-bisphosphate aldolase inhibitors | hit rate 5% among 1,500 | Potency, µM (titrated, usually from 57.5 µM), without a hit: top-dose activity change, negative = inhibition, hits mostly inhibitors | purified Giardia aldolase enzyme activity, qHTS | shares compounds with Giardia FBPA inh-1 | AID 2787; further: nearly all actives have a fitted effect of over 45% in size
Rabbit FBPA inh – rabbit FBP aldolase inhibition by Giardia aldolase hits; shares compounds with Giardia FBPA inh-1; AID 2794; hit rate 4% among 1,500; Potency, µM (highest dose often 57.5 µM), without a hit: at the top dose activity, negative = inhibition, most hits filed as inhibitors; Rabbit muscle FBPA enzyme inhibition, selectivity counter-screen; further: nearly all actives have a fitted effect of over 60% in size
Target sequence (P00883 whole entry, looked up): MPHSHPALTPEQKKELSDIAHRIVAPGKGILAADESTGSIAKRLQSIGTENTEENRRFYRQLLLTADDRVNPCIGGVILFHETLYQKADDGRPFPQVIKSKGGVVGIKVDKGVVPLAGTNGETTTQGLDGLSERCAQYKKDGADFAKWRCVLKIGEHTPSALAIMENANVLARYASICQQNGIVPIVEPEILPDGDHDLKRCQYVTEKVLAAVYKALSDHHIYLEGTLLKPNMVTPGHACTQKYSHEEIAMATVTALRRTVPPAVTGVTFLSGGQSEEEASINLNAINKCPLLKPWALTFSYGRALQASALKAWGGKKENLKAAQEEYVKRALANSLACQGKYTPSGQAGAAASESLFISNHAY
GAPDH counter – counter-screen for Giardia aldolase inhibitors: GAPDH coupling enzyme; shares compounds with Giardia FBPA inh-1; GAPDH coupling enzyme counterscreen, biochemical, qHTS; Potency, µM (series often up to 57.5 µM), for the others: top-dose activity change, negative = inhibition, most hits filed as inhibitors; hit rate 6% among 1,500; AID 2795; further: nearly all actives have a fitted effect of over 55% in size
Active calls of the source: *; u = inconclusive; x = not tested or not shown; [ ] = dose if it differs, or a comment. Unless noted, the call rests on the fitted dose curve; in most records, active means well fitted curve in the direction sought with a large enough effect; inconclusive means small, poorly fitted or top-dose-only effect, or another doubt; inactive means no such curve, though single readings can be large; an effect the other way counts as inactive or inconclusive. On the % scale 0 is the no-effect control and ±100 the full control effect; potency means the concentration at half of the fitted maximal effect.

SMILES	RE007 growth inh	LmPK inh	Giardia FBPA inh-1	Tb PYK inh	Giardia growth	Mammal cell tox	Giardia FBPA inh-2	Rabbit FBPA inh	GAPDH counter
COc1ccc(S(=O)(=O)NCC(c2ccco2)N2CCOCC2)cc1OC (stereo not given)	x	x	x	-8.4%	x	x	x	x	x
CCN(CC)S(=O)(=O)c1cc(OC)ccc1N=Nc1ccc(O)c2ncccc12	x	-9.4%	u	-14.3%	-14.3%[38.3 µM]	29.1µM*	u	-18.6%	u
O=c1ccc2cc3c([nH]c4ccc(Br)cc43)oc-2c1O	x	-7.7%	14.1µM*	x	20.1%[10.4 µM]	7.2%	10µM*	8.91µM*	10µM*
CC1CN(C(=S)NC(=O)c2ccccc2)CC(C)O1 (stereo not given)	-11.0%	3.1%	x	-2.8%	x	x	x	x	x
CCOC(=O)C(CC)n1nc(C)c2c(C)n(-c3ccc(C)cc3)nc2c1=O (stereo not given)	x	x	x	1.6%	x	x	x	x	x
CC1(C)CCC(c2ccc(Cl)cc2)=C(CN2CCN(c3ccc(C(=O)NS(=O)(=O)c4ccc(N[C@H](CCN5CCOCC5)CSc5ccccc5)c(S(=O)(=O)C(F)(F)F)c4)cc3)CC2)C1	x	x	x	0.0%	x	x	x	x	x
O=C(C[n+]1ccccc1)Nc1c(Cl)cc(Cl)cc1Cl	-12.8%	-3.4%	12.6µM*	-0.2%	24.0%	-5.7%	7.2%	8.4%	9.2%
O=C(O)c1ccc(Cl)c(S(=O)(=O)Nc2ccc3[nH]c(=O)[nH]c3c2)c1	-12.9%	8.0%	u	-5.2%	20.5%[38.3 µM]	-13.3%	18.3µM*	u	16.3µM*
c1ccc2c3c([nH]c2c1)-c1[nH]ncc1CC3	-19.6%	4.1%	-4.9%	-10.7%	x	x	x	x	x
COc1ccc(-c2cc(=O)c3ccccc3o2)cc1OC	x	x	7.92µM*	x	-24.5%[38.3 µM]	u	u	u	-27.0%
C/C(=N\OC(=O)c1ccc(F)cc1)c1nccs1	-15.2%	u	10.5%	-13.8%	x	x	x	x	x
COc1ccc2[nH]c(C(=O)Nc3ccc(C)c(F)c3)cc2c1	5.6%	-0.2%	-7.5%	-9.2%	x	x	x	x	x
CC(CN(C)C)CN1c2ccccc2Sc2ccc(C(F)(F)F)cc21 (stereo not given)	x	x	x	3.4%	x	x	x	x	x
C[n+]1cccc2c(Br)ccc([O-])c21	-20.0%	-5.7%	0.177µM*	-10.5%	20µM*	-15.8%	3.98µM*	12.6µM*	4.47µM*
COc1ccccc1CNC1CCCc2ccccc21 (stereo not given)	-11.4%	-5.9%	15.8µM*	2.4%	u	-0.1%	3.3%	3.6%	10.0%
Clc1cccc(CN2CCN(Cc3ccco3)CC2)c1	2.9%	-3.3%	14.1µM*	8.0%	-17.1%	-9.5%	-0.8%	-3.3%	1.6%
O=C(NC(=S)Nc1ncccn1)c1ccccc1Cl	-26.4%	-4.7%	3.54µM*	-4.4%	u	0.2%	1.6%	7.2%	-0.2%
Cc1oc(-c2ccc(C(=O)NC(C)c3ccccc3)cc2)nc1CS(=O)(=O)c1ccccc1 (stereo not given)	x	x	x	-34.9%	x	x	x	x	x
CC(C)=CCC/C(C)=C\CC/C(C)=C\CC/C=C(\C)CC/C=C(\C)CCC=C(C)C	x	x	x	-1.9%	x	x	x	x	x
CCOC(=O)C(C(=O)OCC)c1cc(Br)c2noc3c2c1C(=O)c1ccccc1-3	u	-13.9%	0.354µM*	-6.9%	-18.3%	u	u	u	u
CC1CC(=O)N(CC(=O)Nc2ccc(F)cc2F)c2ccccc2S1 (stereo not given)	x	x	x	2.1%	x	x	x	x	x
NNc1ccc(Cl)nn1	-1.3%	0.2%	19.9µM*	-2.8%	11.7%	-0.7%	-5.0%	0.5%	-16.5%
N/C(=N\OC(=O)c1cc([N+](=O)[O-])ccc1Cl)c1ccccn1	28.0%	-4.0%	-2.2%	1.9%	x	x	x	x	x
O=c1c2c([N+](=O)[O-])cc([N+](=O)[O-])cc2nc2ccccn12	-1.8%	0.7%	-6.3%	1.3%	x	x	x	x	x
N/C(=N\OC(=O)c1ccco1)c1ccc(Br)cc1	u	-21.9%	4.7%	4.2%	x	x	x	x	x
SMILES	RE007 growth inh	LmPK inh	Giardia FBPA inh-1	Tb PYK inh	Giardia growth	Mammal cell tox	Giardia FBPA inh-2	Rabbit FBPA inh	GAPDH counter
COc1cc(CN2CCC(C(=O)NC3CCCC3)CC2)cc(OC)c1O	-1.0%	-2.5%	17.7µM*	6.9%	7.2%	-11.7%	3.98µM*	u	u
COc1ccc2c(c1)c1c(c(=O)n(Cc3ccccc3)c(=O)n1Cc1cccc(Cl)c1)n2C	x	x	x	4.7%	x	x	x	x	x
CC1CC(C)CN(C(=O)C(C)N(C)CC(=O)Nc2ccc(F)cc2)C1 (stereo not given)	-10.9%	x	x	-7.9%	x	x	x	x	x
Cc1[nH]n(-c2ccccc2)c(=O)c1N=Nc1cccc([N+](=O)[O-])c1	11.4%	5.3%	8.91µM*	2.7%	-37.3%[38.3 µM]	5.4%	5.0%	8.7%	-3.2%
Cc1cc(C)n(NC(=S)NC2CCCC2)c(=O)c1C#N	0.6%	0.3%	17.7µM*	1.9%	5.1%	8.7%	0.4%	15.4%	2.3%
CCNC(=S)NNC(=O)c1cc(-c2cccc(C)c2)nc2ccccc12	u	u	u	-3.0%	x	x	x	x	x

Screens from PubChem.
